# Experimental data reported in PubChem BioAssay (EPA / NIEHS).
# Calls of active or inactive are those of the source. Rule for the calls: active = hit-call score of the fitted dose curve at least 0.9, where 1 is the maximum; inconclusive = response in the unintended direction; inactive = score below 0.9.
# Biological target: Peroxisome proliferator-activated receptor gamma (Homo sapiens) (UniProt P37231)
# Test: OT_PPARg_PPARgSRC1_1440: Odyssey Thera (OT) 24-hour Protein-Complementation Assay for Peroxisome Proliferator-activated Receptor Gamma/ SRC-1 Co-activator (AID 2283388);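 note: nuclear to cytoplasmic ratio of reconstituted Venus YFP fluorescence in fixed imaged cells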
# In short: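 Readout: nuclear-to-cytoplasmic 488 nm fluorescence ratio, ≥350 cells per image, 8 images per well, after 24 h compound exposure of HEK293T expressing PPARg/SRC-1 split-YFP fusions. Activity fitted in positive direction against DMSO.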
# Sequence of Peroxisome proliferator-activated receptor gamma (Homo sapiens) (P37231 whole entry, looked up): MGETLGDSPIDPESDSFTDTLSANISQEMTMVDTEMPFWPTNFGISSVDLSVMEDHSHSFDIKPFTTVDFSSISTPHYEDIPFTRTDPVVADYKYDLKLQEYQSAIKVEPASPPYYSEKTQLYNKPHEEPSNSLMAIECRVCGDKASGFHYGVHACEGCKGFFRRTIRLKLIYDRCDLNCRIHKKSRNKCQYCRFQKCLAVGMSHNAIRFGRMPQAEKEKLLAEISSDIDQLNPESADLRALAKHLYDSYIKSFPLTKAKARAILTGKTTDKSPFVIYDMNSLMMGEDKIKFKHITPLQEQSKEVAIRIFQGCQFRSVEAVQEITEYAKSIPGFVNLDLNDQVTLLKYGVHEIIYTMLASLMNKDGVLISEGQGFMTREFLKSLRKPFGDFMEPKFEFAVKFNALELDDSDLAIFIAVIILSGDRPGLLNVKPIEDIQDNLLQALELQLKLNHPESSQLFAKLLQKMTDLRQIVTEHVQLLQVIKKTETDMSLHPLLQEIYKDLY
row,SMILES,outcome
1,c1ccc(Nc2cccc3ccccc23)cc1,inactive
2,CCCCCCCO,inactive
3,O=c1c(O)c(-c2ccc(O)cc2O)oc2cc(O)cc(O)c12,inactive
4,CCc1occc(=O)c1O,inactive
5,O=S(=O)(O)c1ccc(N=Nc2c(O)ccc3ccccc23)cc1,inactive
6,C1CNCCN1,inactive
7,CO[Si](C)(C)OC,inactive
8,N#Cc1ccc(C2CCCc3cncn32)cc1 (stereo not given),inactive
9,N#Cc1ccc(C(c2ccc(C#N)cc2)n2cncn2)cc1,inactive
10,CC(C)(C)N,inactive
11,CC12CCC(CC1)C(C)(C)O2,inactive
12,CCCCCCCCCCCCCC(=O)OC(C)C,inactive
13,CCCCC(CC)COC(=O)/C=C/c1ccc(OC)cc1 (stereo not given),inactive
14,CCCCCCCCCCCC(=O)N(C)CC(=O)O,inactive
15,C[Si](C)(C)N[Si](C)(C)C,inactive
16,CCCCOCCOC(=O)COc1ccc(Cl)cc1Cl,inactive
17,CCCCCCCCCC(C)=O,inactive
18,O=C(Oc1ccccc1)c1ccccc1O,inactive
19,Oc1ccccc1Cc1ccccc1O,inactive
20,CC(C)COC(=O)CC(C(=O)OCC(C)C)S(=O)(=O)O (stereo not given),inactive
21,C/C=C/C=C/CCCCCCCO,inactive
22,O=C(O)C1CCC(C(=O)O)CC1 (stereo not given),inactive
23,CC1=NN(c2ccc(S(=O)(=O)O)cc2)C(=O)C1N=Nc1ccccc1 (stereo not given),inactive
24,O=C(OCCc1ccccc1)c1ccccc1,inactive
25,CC(=O)OCc1ccccc1,inactive
26,CN(C)Cc1cc(CN(C)C)c(O)c(CN(C)C)c1,inactive
27,CCCCCCCCCCCCCCCCCCOS(=O)(=O)O,inactive
28,COC(=O)c1ccccc1C,inactive
29,COc1cc(O)c(C(=O)c2ccccc2)cc1S(=O)(=O)O,inactive
30,CCCCNS(=O)(=O)c1ccccc1,inactive
